# Shown is part of a subset that was picked to be rich in hits.
# AMA1-RON2 inh – inhibitors of Plasmodium falciparum AMA1-RON2 interaction. AlphaScreen AMA1-biotinylated RON2 peptide binding. Potency, µM (series often up to 58.2 µM), without a hit: top-dose activity change, negative = inhibition, most hits filed as inhibitors. actives 0.2% (n = 360,000). AID 720542; active = well fitted inhibition curve with a large enough effect; inconclusive = small, poorly fitted or top-dose-only effect; inactive = no such curve, though single readings can be large or run the other way;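 also: potency is read from the fitted curve at half-maximal effect; 0% = vehicle wells and -100% = peptide control; nearly all actives have a fitted effect of over 45% in size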
#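 AMA1 (3D7) with his tag at 25 nM final met compounds first, then biotinylated RON2 peptide at 25 nM; detection used donor plus acceptor beads, 10 µg/mL apiece, read by AlphaScreen after 30 min at room temperature.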
# Marburg entry inh – blocks Marburg virus binding to or entry into cells; actives 1.8% (n = 300,000); Marburg virus pseudotyped entry inhibition, cell reporter; Potency, µM (doses to about 37.8 µM), inactives show top-dose activity change, negative = inhibition, hits mostly inhibitors; AID 540276; calls by dose curve; tested in HEK293 cells; also: potency is read from the fitted curve at half-maximal effect; % is scaled to controls: 0 for no effect and ±100 for the full control effect
# CHX counter – counter-screen for Shiga toxin inhibitors: cycloheximide protein synthesis inhibition; max response, %; AID 2314; actives 12% (n = 300,000); cell reporter, cycloheximide protein synthesis inhibition counterscreen; in the data active = max response mostly above about 13%, no sharp cut-off; inactive = mostly below about 14%; also: read at 38.3 µM for the half of the compounds with a filed dose; 0% is about no effect
# Shiga toxin inh – Shiga toxin inhibition; AID 2315; actives 9.2% (n = 290,000); Vero cells, Shiga toxin protein synthesis inhibition reporter; inhibition, % at 38.7 µM; in the data active = inhibition mostly above about 28%, no sharp cut-off; inactive = mostly below about 43%; also: 0% is about no effect
# LASV entry inh – inhibitors of Lassa virus binding or cell entry. Lassa virus pseudotype entry inhibition, cell reporter. Potency, µM (series often up to 37.9 µM), for the others: at the top dose activity change, negative = inhibition, hits mostly inhibitors. actives 1.2% (n = 300,000). AID 540256; calls by dose curve; tested in HEK293 cells; also: potency is read from the fitted curve at half-maximal effect; % is scaled to controls: 0 for no effect and ±100 for the full control effect; nearly all actives have a fitted effect of over 50% in size
# Starred values were filed as active, the others as inactive; i = inactive; ? = inconclusive; . = no result shown; [ ] = dose if it differs, or a comment.
SMILES,AMA1-RON2 inh,Marburg entry inh,CHX counter,Shiga toxin inh,LASV entry inh
CN1/C(=C\C(=O)c2cccs2)Sc2ccccc21,37%,?,39*,90*,?
Cc1cc(C)c(OCC(=O)OCC(=O)NNC(=O)c2ccccc2F)c(C)c1,89%,.,.,.,.
Cc1cc(C(=O)Nc2ccc(N3CCCCC3)cc2)no1,-21%,?,16*,39,11µM*
c1ccc2c(c1)NC1(CCCC1)n1c-2nc2ccccc21,7%,?,27*,92*,-2%
CC(=O)c1cccc(NC(=O)c2cnn3ccccc23)c1,-2%,.,89*,59*,.
CCCc1nc(SCc2ccccc2Cl)n[nH]1,7%,-23%[46.1 µM],24*,23,3%
NNC(=O)c1ccc(Cn2cc(Cl)cn2)cc1,11%,11%,-4,13,-14%
COCCN1CSC(=S)N(Cc2ccco2)C1,25%,?,-3,-6,-6%
COc1ccccc1Nc1nc(C2(C)CCC(=O)O2)cs1 (centres undefined),-5%,?,52*,62*,?
COc1ccc(CCNC(=O)c2ccc3nc(-c4ccco4)c(-c4ccco4)nc3c2)cc1OC,-20%,10µM*,6,-17,8.2µM*
C/C(=N\NS(=O)(=O)c1ccc([N+](=O)[O-])cc1)c1ccc2c(c1)OCO2,2%,8%[46.1 µM],7,-8,24%[46.1 µM]
O=C(NC1CCCC1)c1ccc(CSCc2ccccc2F)o1,3%,16%,31*,31,?
Cc1ccc(C(=O)NNC(=O)c2ccc3ccccc3c2)cc1,44%,1%,.,.,17%
CC(=O)c1ccc(NC(=O)c2ccc(C)c(Br)c2)cc1,7%,?,60*,73*,?
CCOc1ccc(CNc2ccc(CNc3ncn[nH]3)cc2)cc1,2%,.,6,-2,.
O=c1n(-c2ccc(Br)cc2)cnn1-c1ncccc1[N+](=O)[O-],-8%,?,31*,91*,?
CCOC(=O)c1sc2nc(OCc3cccnc3)cc(C)c2c1N,7%,.,.,.,.
COc1ccc2c(c1)c(CC(=O)Nc1c(C)cccc1C)c(C)n2C(=O)c1ccc(Cl)cc1,.,-16%[46.1 µM],.,.,0%[46.1 µM]
CN1CCc2nc(SCCOc3ccccc3)c(C#N)cc2C1,-1%,-19%,16,33,-7%
N#C/C(=C(/O)CCl)c1nc2c(s1)CCc1ccccc1-2,-15%,21%[46.1 µM],30*,54*,12%
Cc1nn(-c2ccccc2)c(NC(=O)NS(=O)(=O)c2ccc(Cl)cc2)c1C#N,.,.,-8,-4,.
O=C(Cc1ccccc1)n1nc(-c2ccco2)nc1SCc1ccccc1,2%,?,28*,42,12%
O=S(=O)(c1ccc(S(=O)(=O)N(Cc2ccc(F)cc2)C2CCCC2)cc1)N1CCCC1,26%,10µM*,-7,-2,-17%
CSc1nsc(SCC(=O)Nc2ccccc2C(=O)O)n1,-20%,18µM*,19*,44*,1%
COc1ccc(-c2cc(C(=O)N(C)Cc3cccc(OC)c3OC)c3ccccc3n2)cc1OC,-7%,?,0,-7,.
SMILES,AMA1-RON2 inh,Marburg entry inh,CHX counter,Shiga toxin inh,LASV entry inh
Nc1ccc2nc(C(F)(F)F)[nH]c2c1,13%,10%,0,-6,-1%
CC1CN(CC(=O)c2ccccc2Cl)CC(C)O1 (centres undefined),2%,-1%[46.1 µM],5,7,-11%[46.1 µM]
COc1ccc(-n2cnnc2SCC(=O)N2CCN(c3ccccc3)CC2)cc1,-2%,1%,6,-8,-12%
O=C(c1ccc2c(Cl)c3c(nc2c1)CCCC3)N1CCC(N2CCCCC2)CC1,4%,4.6µM*,-4,-15,?
Cc1cc(C)n(C(=O)c2cc(F)c(F)cc2C)n1,0%,13%,25*,70*,-1%
CC(=O)c1ccc(S(=O)c2ccccc2)cc1 (centres undefined),-4%,-2%,-1,-3,5%
Fc1ccc(/C=C\c2nccc3c2[nH]c2ccccc23)cc1,34%,?,13,45,-28%[46.1 µM]
Cc1ccc(C(=O)Nc2ccc(S(=O)(=O)Nc3cnc4ccccc4n3)cc2)cc1,3%,?,20*,72,17%[46.1 µM]
COc1ccc(OC)c(Nc2ncnc3sc(-c4ccccc4)cc23)c1,22%,0%,2,0,-19%
Cc1oc2c(cc(NS(=O)(=O)c3ccc(F)cc3)c3ccccc32)c1C(=O)OCc1ccccc1,.,-8%[46.1 µM],.,.,5%[46.1 µM]
Cc1ccc(C(=O)OCc2cc3ccccc3[nH]c2=O)cc1,2%,12%,-3,-3,-13%
NC(=O)c1cc(S(=O)(=O)Nc2ccc(OC(F)(F)F)cc2)cs1,-9%,.,-3,19,.
COCC(C)n1c(C)cc(C(=O)COC(=O)c2ccc3ncsc3c2)c1C (centres undefined),-17%,12%,24*,68*,-3%
CCc1ccc(CN2CCC(n3nccc3NC(=O)C3CCCC3)CC2)cc1,-8%,-57%,-2,-16,?
Oc1ccccc1-c1nc(/C=C/c2ccc(F)cc2)nn1-c1ccccc1,.,17%[46.1 µM],.,.,15%[46.1 µM]
C/C(=N\Nc1nc(-c2ccccc2)cs1)c1cccs1,-19%,?,75*,118*,?
CSc1ccc(/C=C/C(=O)c2ccc(NC(C)=O)cc2)cc1,-3%,-1%,33*,59*,-4%
COc1ccc(C(=O)Nc2ccccc2C(=O)Nc2ccc(C(=O)O)cc2)cc1,-21%,-24%,11*,35,-20%
C/C(=N\NC(=O)c1ccc(N/N=C(\C)c2ccc(O)cc2)cc1)c1ccc(O)cc1,58%,.,40*,68*,.
COc1ccc(OC)c(-c2cc(-c3cccnc3)nc(N)c2C#N)c1,14%,1.4µM*,-1,21,?
COc1ccc2nc(NC(=O)c3ccc([N+](=O)[O-])o3)sc2c1,2%,-1%,34*,55*,?
O=C(CN1CCCC1)Nc1nc(-c2ccc3c(c2)CCN3C(=O)c2ccccc2F)cs1,14%,?,20*,31,?
Cc1ccc(C(=O)Nc2nc3ccc(S(C)(=O)=O)cc3s2)cc1C,1%,?,-2,-5,?
Cc1ccc(C(=O)CSc2nc3ccccc3o2)cc1,120%,14%,26*,50,35%
CCOc1ccc(S(=O)(=O)NN=C(C)c2cccnc2)cc1,0%,.,.,.,.
SMILES,AMA1-RON2 inh,Marburg entry inh,CHX counter,Shiga toxin inh,LASV entry inh
N#Cc1nc(-c2ccc(F)cc2)oc1N1CCC(C(N)=O)CC1,0%,.,-3,2,.
O=C(/C=C/c1cc(Br)ccc1F)Nc1cccnc1,8%,?,26*,39*,6%[46.1 µM]
COc1ccc(Cc2nc3ccc(C(=O)NCc4cc(C)no4)cc3o2)cc1,7%,6%,57*,66*,0%
N=c1c(C(=O)NCc2ccco2)cc2c(=O)n3ccccc3nc2n1Cc1ccccc1,-4%,?,4,-3,-6%
CCOc1ccc(OCC)c(NS(=O)(=O)c2c(C(=O)N3CCCCCC3)c(C)n(C)c2C)c1,.,.,.,.,-19%[46.1 µM]
FC(F)(F)c1nc2nc(Cl)c(Cl)nc2[nH]1,6%,.,.,.,.
Cc1occc1C(=O)Nc1ccccc1C(=O)O,2%,13%,20*,48,18%
O=C(Nc1ccc(-c2cscn2)cc1)C1CCCN(Cc2ccccc2)C1 (centres undefined),13%,.,24*,19,.

# Bioassay records deposited in PubChem BioAssay by National Center for Advancing Translational Sciences (NCATS).
